# Results as given in PubChem BioAssay (Tox21).
# Several values for one entry are separate records, joined by “and”; a condition that tells them apart may be missing. Equal entries are not always repeated. Results filed as inconclusive are left out. A call without a number means that no potency is given here. Some compounds were tested as several samples or in several runs, with calls that do not always agree. Activity calls are given as the source filed them. The call rests on the fitted dose curve; in most records, active means well fitted curve in the direction sought with a large enough effect in the repeat runs; inconclusive means weak or mixed curves; inactive means no such curve, though single readings can be large; an effect the other way counts as inactive or inconclusive.
# Columns and labels:
# [1] = qHTS RealTime-Glo MT Cell Viability Assay in HEK293 cells - 0 hour (AID 1224880); further: top concentration of the series differs between compounds; nearly all actives have a fitted effect of over 45% in size
# Outline: (§1)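 Measured as luminescence from the same continuously cultured HEK293 wells at successive time points (0, 8, 16, 24, 32, 40 h) after compound addition. Reagent present from seeding; dosing at 5 h; incubation 37 C.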
# [2] = A CellTox Green Cytotoxicity Assay to monitor cytotoxicity in HEK293 cells - 32 hour (AID 1224881); further: nearly all actives have a fitted effect of over 40% in size; further: potency means the concentration at half of the fitted maximal effect
# Outline: (§2)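 Homogeneous no-lysis format: HEK293 cell suspension mixed with CellTox Green reagent, seeded, incubated 5 h at 37 C/5% CO2, then dosed by pintool with compound in DMSO.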
# [3] = A CellTox Green Cytotoxicity Assay to monitor cytotoxicity in HepG2 cells - 0 hour (AID 1224882); further: nearly all actives have a fitted effect of over 35% in size
# Outline: (§3)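 Fluorescent DNA-binding dye, 600 HepG2 cells/well, 5 h preincubation then compound in DMSO; same plates read at 0–40 h, 37 C.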
# [4] = A CellTox Green Cytotoxicity Assay to monitor cytotoxicity in HepG2 cells - 32 hour (AID 1224883); further: nearly all actives have a fitted effect of over 50% in size; further: potency means the concentration at half of the fitted maximal effect
# Outline: as §3
# [5] = A CellTox Green Cytotoxicity Assay to monitor cytotoxicity in HEK293 cells - 8 hour (AID 1224884); further: nearly all actives have a fitted effect of over 35% in size; further: potency means the concentration at half of the fitted maximal effect
# Outline: as §2
# [6] = qHTS RealTime-Glo MT Cell Viability Assay in HepG2 cells - 16 hour (AID 1224885); further: nearly all actives have a fitted effect of over 50% in size; further: potency means the concentration at half of the fitted maximal effect
# Outline: (§4)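 HepG2 cells were seeded at 600 cells/well together with NanoLuc luciferase and a cell-permeant prosubstrate, preincubated 5 h at 37 C/5% CO2, then pin-dosed with compounds in DMSO. Nonlytic luminescence from viable cells was read at each time point.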
# [7] = qHTS RealTime-Glo MT Cell Viability Assay in HEK293 cells - 24 hour (AID 1224886); further: nearly all actives have a fitted effect of over 50% in size; further: potency means the concentration at half of the fitted maximal effect
# Outline: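 HEK293 cells were seeded at 600 cells/well together with NanoLuc luciferase and cell-permeant prosubstrate, preincubated 5 h at 37 C/5% CO2, then given compound in DMSO by pintool. Luminescence from viable-cell prosubstrate reduction was read repeatedly over 40 h.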
# [8] = qHTS RealTime-Glo MT Cell Viability Assay in HEK293 cells - 8 hour (AID 1224887); further: nearly all actives have a fitted effect of over 50% in size; further: potency means the concentration at half of the fitted maximal effect
# Outline: as §1
# [9] = A CellTox Green Cytotoxicity Assay to monitor cytotoxicity in HEK293 cells - 16 hour (AID 1224888); further: nearly all actives have a fitted effect of over 35% in size; further: potency means the concentration at half of the fitted maximal effect
# Outline: as §2
# [10] = qHTS RealTime-Glo MT Cell Viability Assay in HepG2 cells - 0 hour (AID 1224889); further: nearly all actives have a fitted effect of over 50% in size; further: potency means the concentration at half of the fitted maximal effect
# Outline: as §4
SMILES,Potency [1],Potency [2],Potency [3],Potency [4],Potency [5],Potency [6],Potency [7],Potency [8],Potency [9],Potency [10]
CCCCCCc1ccc(O)cc1O,inactive,49.1 µM (active) and 49 µM (active) and inactive,inactive,49.1 µM (active) and 38.9 µM (active) and 21.3 µM (active),inactive,inactive,19.6 µM (active) and 11 µM (active),15.5 µM (active) and 9.77 µM (active),inactive,inactive
NC(=O)c1cccnc1,inactive,inactive,inactive,inactive,inactive,inactive,inactive,inactive,inactive,inactive
CC(O)(P(=O)(O)O)P(=O)(O)O,inactive,inactive,inactive,inactive,inactive,inactive,inactive and 436 nM (active),inactive,inactive,inactive
CC(C)NCC(O)c1ccc(O)c(O)c1 (stereo not given),inactive,inactive,inactive,inactive,inactive,inactive,48.4 µM (active) and inactive,inactive,inactive,inactive
O=c1[nH]cc(F)c(=O)[nH]1,inactive,50.8 µM (active) and inactive,inactive,45.3 µM (active) and inactive,inactive,inactive,inactive,inactive,inactive,inactive
Nc1ccc([N+](=O)[O-])cc1O,inactive,inactive,inactive,inactive,inactive,inactive,inactive,inactive,inactive,inactive
CNNCc1ccc(C(=O)NC(C)C)cc1,inactive,inactive,inactive,24.5 µM (active) and 19.5 µM (active),inactive,inactive,inactive,inactive,inactive,inactive
CCCCCCCC(=O)OCC(COC(=O)CCCCCCC)OC(=O)CCCCCCC,inactive,inactive,inactive,inactive,inactive,inactive,inactive,inactive,inactive,inactive
CN(C)CCOC(c1ccccc1)c1ccccc1,inactive,inactive,inactive,inactive,inactive,inactive,inactive,inactive,inactive,inactive
Oc1ccccc1,inactive,inactive,inactive,inactive,inactive,inactive,inactive,inactive,inactive,inactive
F[B-](F)(F)F,inactive,inactive,inactive,inactive,inactive,inactive,inactive,inactive,inactive,inactive
O=c1[nH]cnc2c1ncn2[C@H]1CC[C@@H](CO)O1,inactive,inactive,inactive,inactive,inactive,inactive,inactive,inactive,inactive,inactive
CC12CCC(CC1)C(C)(C)O2,inactive,inactive,inactive,inactive,inactive,inactive,inactive,inactive,inactive,inactive
O=S1(=O)OC(c2ccc(O)cc2)(c2ccc(O)cc2)c2ccccc21,inactive,inactive,inactive,inactive,inactive,49 µM (active) and inactive,inactive,inactive,inactive,49 µM (active)
CC(=O)Nc1c(I)c(NC(C)=O)c(I)c(C(=O)O)c1I,inactive,inactive,inactive,inactive,inactive,inactive,inactive,inactive,inactive,inactive
CC(=O)CCC(=O)O,inactive,inactive,inactive,inactive,inactive,inactive,inactive,inactive,inactive,inactive
CN1[C@@H]2CC(OC(=O)[C@H](CO)c3ccccc3)C[C@H]1[C@@H]1O[C@@H]12 (stereo not given in full),inactive,inactive,inactive,inactive,inactive,inactive,inactive,inactive,inactive,inactive
OC[C@H]1O[C@H](O[C@]2(CCl)O[C@H](CCl)[C@@H](O)[C@@H]2O)[C@H](O)[C@@H](O)[C@H]1Cl,inactive,inactive,inactive,inactive,inactive,inactive,inactive,inactive,inactive,inactive
CCCCCCCCCCCCCCCC[N+](C)(C)Cc1ccccc1,inactive,50.5 µM (active) and 44.4 µM (active) and 23.9 µM (active),inactive,25.3 µM (active) and 15.8 µM (active) and 10.7 µM (active),45 µM (active) and 15.8 µM (active) and 21.3 µM (active),25.3 µM (active) and 19.8 µM (active) and 21.3 µM (active),8.98 µM (active) and 22.3 µM (active) and 3.01 µM (active),50.5 µM (active) and 49.8 µM (active) and inactive,50.5 µM (active) and 44.4 µM (active) and 23.9 µM (active),inactive

SMILES,Potency [1],Potency [2],Potency [3],Potency [4],Potency [5],Potency [6],Potency [7],Potency [8],Potency [9],Potency [10]
CC(=O)CC(c1ccccc1)c1c(O)c2ccccc2oc1=O (stereo not given),inactive,inactive,inactive,inactive,inactive,inactive,inactive,inactive,inactive,inactive
COc1ccc2c(c1)c(CC(=O)O)c(C)n2C(=O)c1ccc(Cl)cc1,inactive,inactive,inactive,inactive,inactive,inactive,inactive,inactive,inactive,inactive
O=C(O)CC(O)C(=O)O (stereo not given),inactive,inactive,inactive,inactive,inactive,inactive,inactive,inactive,inactive,inactive
C=CCc1ccc(O)c(OC)c1,inactive,inactive,inactive,inactive,inactive,inactive,inactive,inactive,inactive,inactive
Cc1cc(C)nc(NS(=O)(=O)c2ccc(N)cc2)n1,inactive,inactive,inactive,inactive,inactive,inactive,inactive,inactive,inactive,inactive
COc1ccc(C(Cl)=C(c2ccc(OC)cc2)c2ccc(OC)cc2)cc1,inactive,inactive,inactive,inactive,inactive and 43.6 µM (active),inactive,inactive,inactive,inactive,inactive
O=C1NS(=O)(=O)c2ccccc21,inactive,inactive,inactive,inactive,inactive,inactive,inactive,inactive,inactive,inactive
Cc1cn([C@H]2C=C[C@@H](CO)O2)c(=O)[nH]c1=O,inactive,inactive,inactive,inactive,inactive,inactive,inactive,inactive,inactive,inactive
CN(C)C(=S)SC(=S)N(C)C,inactive,2.52 µM (active) and 8.71 µM (active) and 3.01 µM (active),inactive,2.52 µM (active) and 1.95 µM (active) and 2.68 µM (active),inactive,2.75 µM (active),2.24 µM (active) and 2.19 µM (active) and 6.74 µM (active),inactive,inactive,inactive
CCCC[P+](CCCC)(CCCC)CCCC,inactive,inactive,inactive,inactive,inactive,inactive,19.4 µM (active) and 4.36 µM (active),inactive,inactive,inactive
NC1CCCCC1,inactive,inactive,inactive,inactive,inactive,inactive,inactive,–,inactive,inactive
CC(C)c1c(C(=O)Nc2ccccc2)c(-c2ccccc2)c(-c2ccc(F)cc2)n1CC[C@@H](O)C[C@@H](O)CC(=O)O,inactive,inactive,inactive,2.98 µM (active) and 10.2 µM (active) and 6.01 µM (active),inactive,inactive,inactive,–,inactive,inactive
CCN(CC)C(=O)c1cccc(C)c1,inactive,inactive,inactive,inactive,inactive,inactive,inactive,inactive,inactive,inactive
CN(C)C(=O)Nc1ccc(Cl)c(Cl)c1,inactive,inactive,inactive,inactive,inactive,inactive,inactive,inactive,inactive,inactive
CCOC(N)=O,inactive,inactive,inactive,inactive,inactive,inactive,inactive,–,inactive,inactive
NS(=O)(=O)c1cc2c(cc1Cl)NCNS2(=O)=O,inactive,inactive,inactive,inactive,inactive,inactive,inactive,inactive,inactive,inactive
Cc1c(C(=O)O)c(O)cc2c1C(=O)c1c(O)c([C@@H]3O[C@H](CO)[C@@H](O)[C@H](O)[C@H]3O)c(O)c(O)c1C2=O,inactive,inactive,inactive,inactive,inactive,inactive,inactive,–,inactive,inactive
O=C(O)c1ccccc1,inactive,inactive,inactive,inactive,inactive,inactive,inactive,–,inactive,inactive
